From PubChem BioAssay (NCI) come the findings set out here.

About 83,000 compounds went through this panel and 20% of them were active in at least one assay; those are over-represented in the sample as a whole.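 Treatment: one concentration, 48 hours, 96-well format. Scoring: percent growth, with anything below 10 considered active.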 Values without a mark were called inactive. Calls of active or inactive are those of the source.

Among the test systems are DU-145 prostate; MALME-3M melanoma; MDA-MB-231 breast; RXF 393 renal; SF-268 CNS; SF-295 CNS; SF-539 CNS; UACC-257 melanoma; M14 melanoma; HCT-15 colon; HT29 colon; SNB-75 CNS; SNB-19 CNS; PC-3 prostate; SK-MEL-5 melanoma; LOX IMVI melanoma; SK-MEL-28 melanoma; UACC-62 melanoma; K-562 leukemia; U251 CNS.
Common to all, as to test: NCI-60 one-dose screen, 48 h (100 = growth as untreated, 0 = no growth, -100 = all killed)
What all share (settings): 10 µM

`CO[C@H]1CC(O[C@@H]2/C(C)=C/C[C@@H]3C[C@@H](C[C@]4(C=C[C@H](C)[C@@H](C5CCCCC5)O4)O3)OC(=O)[C@@H]3C=C(C)[C@@H](O)[C@H]4OC/C(=C\C=C\[C@@H]2C)[C@]43O)O[C@@H](C)C1O[C@H]1C[C@H](OC)[C@@H](O)[C@H](C)O1` (some centres undefined): the growth in the assay with DU-145 prostate is -98.4% (active); with MALME-3M melanoma, -68.1% (active); with MDA-MB-231 breast it was -81.1% (active); in the assay on RXF 393 renal, -95.5% (active); in the assay with SF-268 CNS, -81.5% (active); in the assay on SF-295 CNS, -84.6% (active). The growth in the assay on SF-539 CNS was -72.3% (active); in the assay on UACC-257 melanoma it was -84% (active); in the assay with M14 melanoma, -88% (active); in the assay on HCT-15 colon, -79.2% (active); in the assay with HT29 colon, -71.9% (active); with SNB-75 CNS it was -66.8% (active). Also, the growth in the assay on SNB-19 CNS was -5.35% (active); in the assay with PC-3 prostate, -59.6% (active); in the assay on SK-MEL-5 melanoma, -97.8% (active); in the assay with LOX IMVI melanoma it was -97.3% (active); in the assay on SK-MEL-28 melanoma it was -64.6% (active).

As for `CCc1cc(Cl)c(OC)c(C(=O)NCC2CCCN2CC)c1O` (centres undefined), the growth was 102% in the assay with DU-145 prostate; 108% with MALME-3M melanoma; 50.6% in the assay with MDA-MB-231 breast; 73% in the assay with RXF 393 renal; 98.2% in the assay on SF-268 CNS; 85% in the assay on SF-295 CNS. For the same molecule, the growth was 103% with SF-539 CNS; 87.7% in the assay on UACC-257 melanoma; 103% with M14 melanoma; 91.8% in the assay with HCT-15 colon; 89.5% with HT29 colon; 67.1% in the assay on SNB-75 CNS. Also, the growth was 91.2% in the assay on SNB-19 CNS; 73.7% in the assay with PC-3 prostate; 83.4% in the assay on SK-MEL-5 melanoma; 97% with UACC-62 melanoma; 90.6% in the assay on LOX IMVI melanoma; 109% in the assay with SK-MEL-28 melanoma.

Take `O=C(N/N=C/c1ccc([N+](=O)[O-])cc1)c1ccccc1Nc1cccc(C(F)(F)F)c1`: the growth in the assay on K-562 leukemia is 107%; in the assay with MDA-MB-231 breast it was 80.5%; with SF-268 CNS, 98.4%; in the assay with SF-295 CNS, 105%; with SF-539 CNS, 60.7%; in the assay with UACC-257 melanoma, 95.5%. Further, the growth in the assay on M14 melanoma was 86.4%; in the assay with HCT-15 colon, 98.6%; with HT29 colon it was 69.8%; in the assay on SNB-75 CNS, 87.1%; in the assay with SNB-19 CNS, 105%; in the assay on U251 CNS, 89.2%. Besides, the growth was 91% with PC-3 prostate; 83.1% with SK-MEL-5 melanoma; 90.8% in the assay on UACC-62 melanoma; 98.1% with LOX IMVI melanoma; 91.7% in the assay with SK-MEL-28 melanoma.

For `CC(C)C1=C(O)C2=C(C(=O)C1=O)[C@@]1(C)CCCC(C)(C)[C@@H]1CC2`, the growth in the assay on DU-145 prostate was 81.6%; in the assay on MDA-MB-231 breast, 103%; with RXF 393 renal, 84.3%; with SF-268 CNS it was 63.4%; in the assay with SF-295 CNS, 43.3%; in the assay with SF-539 CNS it was 90%. Besides, the growth in the assay on UACC-257 melanoma is 78.7%; in the assay with M14 melanoma, 80.7%; in the assay with HCT-15 colon, 44.2%; in the assay on HT29 colon, 99%; in the assay on SNB-75 CNS it was 78.5%; with SNB-19 CNS, 53.4%. Besides, the growth is 50% with U251 CNS; 70.1% in the assay with SK-MEL-5 melanoma; 80% in the assay on UACC-62 melanoma; 56.9% in the assay on LOX IMVI melanoma; 73.4% in the assay on SK-MEL-28 melanoma.
